M1 PAM parental – counter-screen for M1 PAMs: effect in parental CHO-K1 cells. ATP EC20, Fluo-8 calcium fluorescence; 0% at ATP EC20, 100% at ATP max. activation, % at 3 µM. actives 0.02% (n = 360,000);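 active = activation above the run cutoff, the mean activation of all test compounds plus 3 SD, cut at about 40% in these data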;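 also: peak over basal fluorescence ratio in a 140 s read after ATP addition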
M1 PAM – human CHRM1 positive allosteric modulation; P11229; CHO-K1 hM1, Fluo-8 calcium fluorescence, ACh EC20; 0% = ACh EC20, 100% = maximal ACh; activation, % at 3 µM; actives 0.088% (n = 360,000); AID 588819; in the data active = activation above about 19%, passing the limit was not always enough
Target sequence (P11229 whole entry, looked up): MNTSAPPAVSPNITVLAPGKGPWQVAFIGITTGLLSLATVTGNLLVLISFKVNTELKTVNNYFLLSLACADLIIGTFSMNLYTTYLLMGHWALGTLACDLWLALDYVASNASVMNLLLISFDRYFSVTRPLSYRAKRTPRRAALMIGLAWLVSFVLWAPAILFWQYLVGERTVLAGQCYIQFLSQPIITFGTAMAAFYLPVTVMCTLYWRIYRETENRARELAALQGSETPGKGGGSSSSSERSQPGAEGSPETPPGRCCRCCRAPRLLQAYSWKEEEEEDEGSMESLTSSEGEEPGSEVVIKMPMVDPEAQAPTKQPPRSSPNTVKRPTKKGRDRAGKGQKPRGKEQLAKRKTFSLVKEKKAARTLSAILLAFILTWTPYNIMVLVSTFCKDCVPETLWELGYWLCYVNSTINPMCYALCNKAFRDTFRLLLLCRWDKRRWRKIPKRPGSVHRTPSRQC
CHO-K1 Ca ag – M1 agonist counterscreen hit in parental CHO-K1 cells | activation, % at 3 µM | AID 602248 | actives 0.48% (n = 360,000) | Fluo-8 calcium fluorescence; scaled to maximal ATP response, vehicle zero; in the data active = activation above about 15%;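 also: untransfected CHO-K1 host cells lacking M1 receptor as counterscreen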
M1 ag – activates human CHRM1 receptor; CHO-K1 hM1, Fluo-8 calcium fluorescence, agonist mode; 0% DMSO, 100% acetylcholine EC100; P11229; activation, % at 3 µM; actives 0.33% (n = 360,000); AID 588814;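 active = activation above the run's mean compound activation plus 3 SD, cut at about 16% in these data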;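 also: peak over basal fluorescence ratio within a 140 s kinetic read after compound addition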
CHRM1 antagonist – blocks human M1 muscarinic receptor | inhibition, % at 3 µM | CHO-K1 hM1, Fluo-8 calcium fluorescence, ACh EC80 antagonist | actives 1.3% (n = 360,000) | P11229 | AID 588852;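 active = percent inhibition above its own plate's cutoff, namely the mean of that plate's compound wells plus 3 SD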;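 also: peak over basal fluorescence ratio during 140 s after agonist addition; 0% = ACh EC80 plus DMSO and 100% = DMSO alone without agonist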
CHO-K1 Ca antag – M1 antagonist counterscreen hit in parental CHO-K1 cells. ATP-induced calcium, Fluo-8 fluorescence. inhibition, % at 3 µM. actives 0.6% (n = 360,000). AID 602250;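 active = inhibition above a per-plate cutoff, the plate's mean sample inhibition plus 3 SD, cut at about 24% in these data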;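 also: 0% = DMSO plus EC80 ATP and 100% = DMSO alone without ATP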
* hit, by the source's call. A selection: hits, their analogues and other compounds. The true share with any hit is near 2.3%.

SMILES	M1 PAM parental	M1 PAM	CHO-K1 Ca ag	M1 ag	CHRM1 antagonist	CHO-K1 Ca antag
CCCCN1C[C@H](C)[C@@H](CC(=O)NC)C1=O	15.6	9.7	0.5	-1.1	-12.5	-1.5
O=C(CCN1CCN(c2ccc([N+](=O)[O-])cc2)CC1)c1ccc(Cl)cc1	-8.8	-18.7	9.9	-4.4	37.8*	16.8
Cc1nn(-c2ccccc2)c(C)c1NC(=O)COc1cc(F)ccc1[N+](=O)[O-]	-22.9	-8.6	17.7*	0.9	11.0	11.3
CN1C(=S)N(c2cccnc2)C(=O)/C1=C\c1ccc(C(C)(C)C)cc1	11.1	2.5	15.1	-1.3	8.2	-0.9
CCOC(=O)c1oc2ccc(CNC3CCCCC3)c(Cl)c2c1C	-0.2	-36.2	1.1	-11.5	75.8*	-2.0
CCCCN1C(=O)/C(=C/C=C2/CC(C)(C)CN2C)SC1=S	1.6	-18.1	37.5*	30.9*	36.0*	27.9*
CCc1nc2c(OCc3cccc(OC)c3)cccn2c1N(C)C(=O)c1ccccc1F	7.3	9.0	0.4	-8.6	-13.6	-7.5
O=c1c(C(c2ccc(O)cc2)c2c(O)nc3n(c2=O)CCS3)c(O)nc2n1CCS2	-7.9	15.5	-0.3	1.4	-8.6	24.5*
COc1ccc2[nH]c(CN3CCC(CO)(CCOc4ccccc4)CC3)c(C)c2c1	8.0	1.7	2.7	-9.3	-3.4	-0.8
O=C(N/N=C/c1cccnc1)c1ccc(CN2c3cccc4cccc(c34)S2(=O)=O)cc1	7.8	-2.2	1.9	8.6	-0.4	-9.7
O=C(c1cccc(S(=O)(=O)N2CCOCC2)c1)N1CCN(C/C=C/c2ccccc2)CC1	-16.5	-27.1	1.0	-7.9	98.0*	4.4
CCN1/C(=C/C=C/c2sc3ccccc3[n+]2CC)Sc2ccccc21	0.7	-12.2	5.2	0.9	15.9	19.6
NC(=O)c1ccc(NC(=O)COC(=O)c2ccc3c(c2)OCCO3)cc1	13.8	-0.4	20.1*	-1.0	-0.1	-4.9
O=P(C(=S)Nc1ccccc1Cl)(c1ccccc1)c1ccccc1	30.2	2.6	-0.2	-2.0	-11.9	-18.6
N#CC1=C(N)OC2=C(CCc3ccccc32)C1c1ccccc1Cl (stereo not given)	13.1	-22.2	0.1	-8.8	43.9*	-10.3
COc1ccccc1C(=O)OCCNC(=O)Cn1cnc2c1c(=O)n(C)c(=O)n2C	21.3	6.8	-0.6	-7.1	-1.7	-8.3
Clc1ccc(C(CCN2CCCC2)Cc2ccccc2)cc1 (stereo not given)	3.6	-34.8	1.9	-11.1	84.2*	-7.1
Cn1c(=O)c2[nH]c(CCCCc3nc4ccccc4[nH]3)nc2n(C)c1=O	-6.6	5.6	0.1	-6.5	-13.0	-6.7
COC(=O)c1cc(C(=O)OCC(=O)NC(=O)c2ccccc2)cc([N+](=O)[O-])c1	3.9	1.7	0.1	-2.3	27.6*	4.8
Cc1ccc(OCc2cc(C(=O)N3CCC(Oc4cccnc4)CC3)no2)cc1C	-0.8	-20.9	15.6*	-6.5	26.4	24.8*
ClCc1ncc(-c2ccc(Cl)cc2)o1	6.1	4.7	0.3	-8.2	-5.6	-12.1
c1ccc(CNc2ncnc3nc[nH]c23)cc1	9.5	2.1	-0.6	-1.2	-20.5	7.4
CN(C)CCCNc1nc(N)c([N+](=O)[O-])c(NCc2ccccc2)n1	2.7	-21.5	0.2	-9.6	51.8*	2.0
CCCNC(=O)c1cc(C2CCCCN2C(=O)CCCc2ccccc2)on1 (stereo not given)	-23.7	-9.8	0.5	-6.4	10.1	24.7*
CCOC(=O)CSc1ncnc2c1sc1nc(N3CCOCC3)c3c(c12)CCCC3	-5.6	-3.9	-0.7	-2.8	5.7	34.5*
SMILES	M1 PAM parental	M1 PAM	CHO-K1 Ca ag	M1 ag	CHRM1 antagonist	CHO-K1 Ca antag
CCOC(=O)N1CCC(N2C(=O)c3ccc(C(=O)Nc4cccc(OC)c4)cc3C2=O)CC1	0.2	8.7	0.6	-2.5	-9.4	-12.0
Cc1c2cnn(CC(=O)N3CCOCC3)c(=O)c2c(C)n1Cc1ccccc1F	20.0	4.9	0.8	4.8	-9.7	-9.2
C=CCN(C(=O)CN1CCCCC1)c1nc(-c2ccccc2)cs1	13.8	-22.6	-0.2	-11.5	25.0*	-10.8
O=C(Nc1ccccc1)c1nc[nH]c1C(=O)NCCNC(=O)c1[nH]cnc1C(=O)Nc1ccccc1	10.1	-10.0	2.7	0.6	25.0*	-9.1
CSc1ccccc1C(=O)NC1CCSc2ccccc21 (stereo not given)	-3.0	5.6	0.1	-11.5	-3.9	-6.5
O=S(=O)(Nc1ccc(S(=O)(=O)N2CCCC2)cc1)c1ccc(F)cc1	30.4	14.6	1.5	-0.8	-16.0	-19.1
CCC(=O)N1CCc2cc(Br)c(S(=O)(=O)CCC(=O)NCCc3ccccc3)cc21	13.9	5.8	0.3	-2.3	-16.4	-13.2
COc1ccc(C2c3[nH]c4ccccc4c3CCN2C(=O)c2cc3ncccn3n2)c(F)c1 (stereo not given)	-11.0	-21.9	6.7	-1.1	19.8	25.8*
C[C@H](O)[C@@H]1CN2CCc3c([nH]c4ccccc34)[C@@H]2C[C@@H]1N(C)Cc1cc(Cl)cc(Cl)c1	-8.3	-5.3	0.1	32.7*	-2.8	-7.6
CC(CNC(=O)c1ccc(NC2=NC3CS(=O)(=O)CC3S2)cc1)c1ccccc1 (stereo not given)	17.7	7.8	0.8	-2.5	-13.8	-7.1
O=S(=O)(c1ccc(F)cc1)N1CCC2(CC1)OCCN2S(=O)(=O)c1cccs1	-19.9	0.6	3.8	2.5	-5.2	5.0
OCCC1CN(Cc2nc3ccccc3s2)CCN1CCc1ccccc1 (stereo not given)	4.4	-7.6	1.1	-8.6	11.6	-8.3
COc1ccc(C(=O)C2CCCN(Cc3nc4ccccc4nc3C)C2)cc1OC (stereo not given)	0.4	-0.3	0.3	-7.2	2.1	-11.3
S=C1N(c2ccccc2)C(c2ccc(Br)cc2)N2CCCN12 (stereo not given)	14.1	-27.5	0.9	-6.6	100.2*	-4.9
OC(CNCCNc1ncccc1C(F)(F)F)COc1ccc(F)cc1 (stereo not given)	8.3	-14.2	3.6	40.4*	19.4	-11.6
O=C(CN1CCN(S(=O)(=O)c2ccc(Br)cc2)CC1)Nc1ccc2c(c1)OCO2	20.6	2.9	22.5*	3.5	-31.4	0.1
CN1CCN(c2ccc(NC(=O)c3ccc(Oc4ccccc4)cc3)cc2)CC1	-11.1	-30.4	2.0	-10.0	46.0*	-0.3
COc1ccc(C2=Nn3c(nnc3-c3ccccc3OC)SC2)cc1OCC1CC1	24.6	5.6	-0.1	-9.9	-9.5	-19.9
CN1/C(=C\C(=O)COC(=O)c2ccccc2O)C(C)(C)c2ccccc21	5.1	-7.3	17.4*	-2.4	7.8	5.3
CCN(C(=O)COC(=O)c1cc([N+](=O)[O-])ccc1N1CCOCC1)c1ccccc1	7.5	-0.2	3.0	-1.8	1.3	0.3
COc1ccc(C2CC(=O)Oc3cc(C)cc(C)c32)cc1 (stereo not given)	26.6	-1.1	1.4	-3.4	-2.2	-15.1
COc1ccc(C(=O)N/N=C/c2sc3ccccc3c2O)cc1	14.3	-3.1	9.1	5.6	-3.0	-2.5
